# Reference: PubChem BioAssay (Tox21)
# Records with an inconclusive call do not appear. Entries that show only a call come without a potency. Active and inactive are the calls of the source. The call rests on the fitted dose curve.
# Molecular target: Thyrotropin receptor (Homo sapiens) (UniProt P16473)
# Test: qHTS assay to identify small molecule agonists of the thyroid stimulating hormone receptor (TSHR) signaling pathway (AID 1224843); further: nearly all actives have a fitted effect of over 45% in size
# Details: TSHR-HEK293 cells, cAMP HTRF, agonist mode, 30 min; series mostly up to 92.4 µM
# Method in brief: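 Screening of the Tox21 10K collection used HEK293 cells engineered with TSHR at 800 cells per well. After a 30-min room-temperature compound exposure, HTRF cAMP reagents were added and fluorescence recorded 1 h later.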
# Chain of Thyrotropin receptor (Homo sapiens) (P16473 whole entry, looked up): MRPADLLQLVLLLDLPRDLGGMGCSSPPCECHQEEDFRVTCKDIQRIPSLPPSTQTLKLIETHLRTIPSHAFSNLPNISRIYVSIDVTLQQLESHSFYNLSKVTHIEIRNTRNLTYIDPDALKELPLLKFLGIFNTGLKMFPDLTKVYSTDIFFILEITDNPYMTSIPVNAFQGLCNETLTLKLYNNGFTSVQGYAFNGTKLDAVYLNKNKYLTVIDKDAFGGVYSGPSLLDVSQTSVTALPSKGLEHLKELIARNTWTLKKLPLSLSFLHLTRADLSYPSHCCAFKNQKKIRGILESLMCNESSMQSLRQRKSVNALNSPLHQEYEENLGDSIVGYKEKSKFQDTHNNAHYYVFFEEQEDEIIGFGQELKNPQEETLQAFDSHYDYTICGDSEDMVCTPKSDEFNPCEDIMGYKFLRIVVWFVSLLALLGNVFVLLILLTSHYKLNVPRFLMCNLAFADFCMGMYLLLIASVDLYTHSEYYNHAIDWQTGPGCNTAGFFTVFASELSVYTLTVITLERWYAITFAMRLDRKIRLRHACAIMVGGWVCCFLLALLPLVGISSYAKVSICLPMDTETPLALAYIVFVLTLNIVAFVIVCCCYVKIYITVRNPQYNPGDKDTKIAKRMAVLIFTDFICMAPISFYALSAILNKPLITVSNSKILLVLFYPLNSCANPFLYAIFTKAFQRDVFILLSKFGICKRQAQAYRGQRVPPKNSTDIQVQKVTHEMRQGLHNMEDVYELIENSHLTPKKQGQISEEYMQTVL
SMILES,Potency,activation
O=C(C1CCCCC1)N1CC(=O)N2CCCc3ccccc3C2C1 (centres undefined),inactive,
Nc1cccc2c(=O)[nH][nH]c(=O)c12,inactive,
CC(=O)Nc1ccccc1O,inactive,
Cc1ccc(NC(=O)c2ccc(CN3CCN(C)CC3)cc2)cc1Nc1nccc(-c2cccnc2)n1,inactive,
COc1ccnc2c1CCCCC2S(=O)c1nc2ccccc2[nH]1 (centres undefined),inactive,
COc1ccc(C(=O)Nc2ccccc2)cc1[N+](=O)[O-],inactive,
CCCCCCC/C=C/C=O,inactive,
CCCCOc1ccc(N)cc1,inactive,
CCc1c(C)[nH]c2c1C(=O)C(CN1CCOCC1)CC2 (centres undefined),inactive,
COC(=O)C(C)(C)C,inactive,
CC(C)C/C=C(\C=O)c1ccccc1,inactive,
CC(=O)Oc1cccc2c1C(=O)c1c(OC(C)=O)cc(C(=O)O)cc1C2=O,inactive,
Oc1ccc(Oc2ccccc2)cc1,inactive,
O=C1c2ccccc2C(=O)C1c1ccc2ccccc2n1,inactive,
CCCCCCCCCC(C)C=O (centres undefined),inactive,
C=C[Si](OCC)(OCC)OCC,inactive,
CC(C)CC(C)(C)C,inactive,
CCCC1CCOC(C)S1 (centres undefined),inactive,
O=Cc1ccc(Cl)c([N+](=O)[O-])c1,inactive,
CCn1nc(Cc2ccccc2)cc1C1CCN(C[C@H]2C[C@H](N(C)[C@@H](C(=O)O)C(C)C)C[C@@H]2c2cccc(F)c2)CC1,inactive,
CC1=CC(=C(c2ccc(N)cc2)c2ccc(N)cc2)C=CC1=N,,3.86% [at 8.39 µM] (inactive)
O=C(O)c1ccncc1,inactive,
COC(=O)/C=C/C(C)=C\C=C\C(C)=C\C=C\C=C(C)\C=C\C=C(C)\C=C\C(=O)O,inactive,
NC(=O)c1ccccc1C(N)=O,inactive,
O=[N+]([O-])c1ccccc1CCO,inactive,
CCCN(C1CCN(C(=O)C2CCNCC2)CC1)[C@@H]1CCc2ccc(OC)cc2C1,inactive,
O=C(N[C@@H](Cc1ccccc1)[C@@H](O)C(=O)N1C[C@@H](O)[C@@H](O)C1)c1cc2cc(Cl)ccc2[nH]1,inactive,
Sc1nc(S)nc(S)n1,inactive,

# Test system: not listed separately
# Test: qHTS assay to identify small molecule agonists of the hypoxia (HIF-1) signaling pathway - cell viability counter screen (AID 1224844); further: nearly all actives have a fitted effect of over 50% in size; further: potency means the concentration at half of the fitted maximal effect
# Details: HRE-bla ME-180 viability, CellTiter-Glo luminescence, 17 h; series mostly up to 76.8 µM
# Method in brief: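 HRE-bla ME-180 cells, 2,000/well in 0.5% dialyzed FBS medium, treated 17 h at 37C with compounds. Viability read in the same wells as the bla reporter, by CellTiter-Glo luminescence after 30 min at room temperature.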
row,SMILES,Potency
1,CC(=O)Nc1ccccc1O,inactive
2,Cc1ccc(NC(=O)c2ccc(CN3CCN(C)CC3)cc2)cc1Nc1nccc(-c2cccnc2)n1,inactive
3,O=c1[nH]nc(-c2ccc([N+](=O)[O-])o2)o1,inactive
4,COc1ccc(C(=O)Nc2ccccc2)cc1[N+](=O)[O-],inactive
5,COC(=O)Cc1cccc2ccccc12,inactive
6,CCCCOc1ccc(N)cc1,inactive
7,Nc1ccccc1Nc1ccccc1,inactive
8,CC/C=C\CCO,inactive
9,CCc1c(C)[nH]c2c1C(=O)C(CN1CCOCC1)CC2 (centres undefined),inactive
10,CC(C)C/C=C(\C=O)c1ccccc1,inactive
11,CC(=O)Oc1cccc2c1C(=O)c1c(OC(C)=O)cc(C(=O)O)cc1C2=O,inactive
12,Oc1ccc(Oc2ccccc2)cc1,inactive
13,CCCCCCCCCC(C)C=O (centres undefined),inactive
14,C=C[Si](OCC)(OCC)OCC,inactive
15,CC(C)(Cc1c[nH]c2ccccc12)NCC(O)COc1ccccc1C#N (centres undefined),inactive
16,O=Cc1ccc(Cl)c([N+](=O)[O-])c1,inactive
17,CCn1nc(Cc2ccccc2)cc1C1CCN(C[C@H]2C[C@H](N(C)[C@@H](C(=O)O)C(C)C)C[C@@H]2c2cccc(F)c2)CC1,inactive
18,O=C(O)c1ccncc1,inactive
19,COC(=O)/C=C/C(C)=C\C=C\C(C)=C\C=C\C=C(C)\C=C\C=C(C)\C=C\C(=O)O,inactive
20,NC(=O)c1ccccc1C(N)=O,49.2 µM (active)
21,O=C1c2ccccc2C(=O)c2c1ccc(O)c2O,inactive
22,CCCN(C1CCN(C(=O)C2CCNCC2)CC1)[C@@H]1CCc2ccc(OC)cc2C1,inactive
23,O=C(N[C@@H](Cc1ccccc1)[C@@H](O)C(=O)N1C[C@@H](O)[C@@H](O)C1)c1cc2cc(Cl)ccc2[nH]1,inactive
24,C(/C=C/C=C/Nc1ccccc1)=Nc1ccccc1,inactive
25,CC(C)(C)c1ccc(CCC=O)cc1,inactive
26,Sc1nc(S)nc(S)n1,inactive
